Laboratory results: the supplement of paper PMC11732987, “Enantioselective OTUD7B fragment discovery through chemoproteomics screening and high-throughput optimisation” (Communications Chemistry, 2025)

How the values were obtained:
Assay in all cases: log2 ratio of Biotin-Ahx-Ub-VS probe labelling (fragment/DMSO); higher = less target engagement (more negative = stronger competition), active = hit call of the paper (q ≤ 0.05, log2 ratio ≤ -1)
Details in all cases: compound concentration: 200 uM; treatment time: 3 h
OTUD6B = molecular target: T1, OTUD6B (UniProt Q8N6M0)
T1 sequence (whole entry): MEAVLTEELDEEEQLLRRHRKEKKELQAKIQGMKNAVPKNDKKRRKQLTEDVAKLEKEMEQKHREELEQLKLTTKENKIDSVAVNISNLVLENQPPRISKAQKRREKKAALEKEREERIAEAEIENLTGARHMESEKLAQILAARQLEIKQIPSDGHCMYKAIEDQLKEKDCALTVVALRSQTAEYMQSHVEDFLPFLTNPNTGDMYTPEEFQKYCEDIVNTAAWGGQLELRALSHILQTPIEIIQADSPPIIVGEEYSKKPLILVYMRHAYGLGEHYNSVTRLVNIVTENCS
Summary of the method: (§1)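 Triplicate samples of HEK293T lysate, 495 µg each, received fragment at 200 µM or vehicle for 3 h, followed by Biotin-Ahx-Ub-VS (0.5 µM final) for 1 h. After NeutrAvidin enrichment of labelled DUBs and LysC/trypsin digestion, peptides were run by diaPASEF LC-MS/MS. The values are average log2 fragment/vehicle ratios from global-median-normalised Spectronaut label-free quantities, tested by unpaired t-test on proteins having ≥2 unique peptides.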

OTUD7B = molecular target: T2, OTUD7B (UniProt Q6GQQ9)
T2 sequence (whole entry): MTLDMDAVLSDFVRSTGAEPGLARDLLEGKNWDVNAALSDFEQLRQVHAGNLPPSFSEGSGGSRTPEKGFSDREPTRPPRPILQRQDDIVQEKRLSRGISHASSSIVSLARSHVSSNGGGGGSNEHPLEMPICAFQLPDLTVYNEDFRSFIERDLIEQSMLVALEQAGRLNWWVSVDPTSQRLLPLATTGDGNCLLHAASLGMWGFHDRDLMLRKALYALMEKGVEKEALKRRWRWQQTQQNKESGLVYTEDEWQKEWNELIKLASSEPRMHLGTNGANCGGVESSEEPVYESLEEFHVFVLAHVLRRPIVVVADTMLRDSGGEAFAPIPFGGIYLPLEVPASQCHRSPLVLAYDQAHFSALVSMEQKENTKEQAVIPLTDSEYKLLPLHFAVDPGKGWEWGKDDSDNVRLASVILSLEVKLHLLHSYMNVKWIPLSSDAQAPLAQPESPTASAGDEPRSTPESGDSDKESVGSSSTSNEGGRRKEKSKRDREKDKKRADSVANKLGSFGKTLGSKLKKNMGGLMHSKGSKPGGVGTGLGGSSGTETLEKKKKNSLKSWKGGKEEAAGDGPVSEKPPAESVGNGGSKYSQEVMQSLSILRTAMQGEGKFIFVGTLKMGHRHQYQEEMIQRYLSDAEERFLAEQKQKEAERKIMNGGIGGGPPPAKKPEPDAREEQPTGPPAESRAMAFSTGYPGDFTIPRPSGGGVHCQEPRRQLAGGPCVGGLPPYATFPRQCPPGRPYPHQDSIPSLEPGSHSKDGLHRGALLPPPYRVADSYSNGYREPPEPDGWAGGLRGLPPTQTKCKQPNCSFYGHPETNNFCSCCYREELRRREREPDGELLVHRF
Summary of the method: as §1

PRPF8 = PRPF8 (UniProt Q6P2Q9)
Summary of the method: as §1

PSMD7 = molecular target: T3, PSMD7 (UniProt P51665)
T3 sequence (whole entry): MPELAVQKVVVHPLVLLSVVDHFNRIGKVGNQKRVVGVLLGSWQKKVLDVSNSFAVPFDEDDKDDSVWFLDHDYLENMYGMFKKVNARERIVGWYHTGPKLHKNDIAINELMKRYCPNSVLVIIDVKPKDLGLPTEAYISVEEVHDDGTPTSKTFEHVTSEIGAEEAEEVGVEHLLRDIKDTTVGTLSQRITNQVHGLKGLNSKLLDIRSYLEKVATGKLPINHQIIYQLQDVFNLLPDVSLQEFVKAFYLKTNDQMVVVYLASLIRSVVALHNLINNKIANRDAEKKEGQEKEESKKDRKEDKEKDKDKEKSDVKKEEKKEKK
Summary of the method: as §1

UCHL1 = UCHL1 (UniProt P09936)
Chain of UCHL1 (P09936 whole entry, looked up): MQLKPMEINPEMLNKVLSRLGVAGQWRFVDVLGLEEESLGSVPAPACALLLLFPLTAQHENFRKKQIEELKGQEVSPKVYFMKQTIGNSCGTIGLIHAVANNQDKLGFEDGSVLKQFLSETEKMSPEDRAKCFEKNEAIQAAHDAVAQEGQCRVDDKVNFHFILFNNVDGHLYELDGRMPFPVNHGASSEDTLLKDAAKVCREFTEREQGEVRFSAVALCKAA
Summary of the method: as §1

UCHL3 = molecular target: T4, UCHL3 (UniProt P15374)
T4 sequence (whole entry): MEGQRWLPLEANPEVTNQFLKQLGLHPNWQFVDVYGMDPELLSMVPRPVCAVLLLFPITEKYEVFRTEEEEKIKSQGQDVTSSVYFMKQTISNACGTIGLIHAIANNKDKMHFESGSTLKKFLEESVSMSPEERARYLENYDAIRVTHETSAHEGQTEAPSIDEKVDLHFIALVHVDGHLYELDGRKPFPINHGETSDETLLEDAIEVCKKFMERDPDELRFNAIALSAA
Summary of the method: as §1

UCHL5 = molecular target: T5, UCHL5 (UniProt Q9Y5K5)
T5 sequence (whole entry): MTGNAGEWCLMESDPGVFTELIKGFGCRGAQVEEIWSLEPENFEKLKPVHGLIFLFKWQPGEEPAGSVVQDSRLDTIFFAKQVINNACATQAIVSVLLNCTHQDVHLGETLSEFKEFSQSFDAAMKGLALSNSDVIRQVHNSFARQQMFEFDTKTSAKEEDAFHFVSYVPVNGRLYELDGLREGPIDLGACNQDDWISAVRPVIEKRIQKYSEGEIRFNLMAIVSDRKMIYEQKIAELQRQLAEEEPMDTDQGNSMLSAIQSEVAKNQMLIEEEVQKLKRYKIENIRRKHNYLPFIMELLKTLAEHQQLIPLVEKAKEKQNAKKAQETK
Summary of the method: as §1

USP10 = USP10 (UniProt Q14694)
Chain of USP10 (Q14694 whole entry): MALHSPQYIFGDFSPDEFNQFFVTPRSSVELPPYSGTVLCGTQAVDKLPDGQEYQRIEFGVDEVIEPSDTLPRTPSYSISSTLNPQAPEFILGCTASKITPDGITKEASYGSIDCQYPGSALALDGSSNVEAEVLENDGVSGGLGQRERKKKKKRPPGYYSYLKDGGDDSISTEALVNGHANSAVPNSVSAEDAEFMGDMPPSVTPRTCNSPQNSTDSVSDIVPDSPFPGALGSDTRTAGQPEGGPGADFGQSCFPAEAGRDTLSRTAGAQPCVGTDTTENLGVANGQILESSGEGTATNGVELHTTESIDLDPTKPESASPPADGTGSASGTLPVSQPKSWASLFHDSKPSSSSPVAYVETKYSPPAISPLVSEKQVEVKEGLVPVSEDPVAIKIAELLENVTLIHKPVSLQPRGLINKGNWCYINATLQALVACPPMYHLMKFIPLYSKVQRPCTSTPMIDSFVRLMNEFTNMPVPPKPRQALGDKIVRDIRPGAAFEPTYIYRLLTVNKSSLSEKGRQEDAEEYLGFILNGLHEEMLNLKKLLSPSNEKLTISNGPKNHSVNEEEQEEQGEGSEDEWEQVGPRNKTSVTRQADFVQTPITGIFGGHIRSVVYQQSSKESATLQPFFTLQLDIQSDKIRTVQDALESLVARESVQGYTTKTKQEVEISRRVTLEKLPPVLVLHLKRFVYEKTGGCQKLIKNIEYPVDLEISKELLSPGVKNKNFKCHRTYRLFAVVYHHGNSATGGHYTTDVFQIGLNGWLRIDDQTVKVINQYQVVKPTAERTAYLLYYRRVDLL
Summary of the method: as §1

USP15 = molecular target: T6, USP15 (UniProt Q9Y4E8)
T6 sequence (whole entry): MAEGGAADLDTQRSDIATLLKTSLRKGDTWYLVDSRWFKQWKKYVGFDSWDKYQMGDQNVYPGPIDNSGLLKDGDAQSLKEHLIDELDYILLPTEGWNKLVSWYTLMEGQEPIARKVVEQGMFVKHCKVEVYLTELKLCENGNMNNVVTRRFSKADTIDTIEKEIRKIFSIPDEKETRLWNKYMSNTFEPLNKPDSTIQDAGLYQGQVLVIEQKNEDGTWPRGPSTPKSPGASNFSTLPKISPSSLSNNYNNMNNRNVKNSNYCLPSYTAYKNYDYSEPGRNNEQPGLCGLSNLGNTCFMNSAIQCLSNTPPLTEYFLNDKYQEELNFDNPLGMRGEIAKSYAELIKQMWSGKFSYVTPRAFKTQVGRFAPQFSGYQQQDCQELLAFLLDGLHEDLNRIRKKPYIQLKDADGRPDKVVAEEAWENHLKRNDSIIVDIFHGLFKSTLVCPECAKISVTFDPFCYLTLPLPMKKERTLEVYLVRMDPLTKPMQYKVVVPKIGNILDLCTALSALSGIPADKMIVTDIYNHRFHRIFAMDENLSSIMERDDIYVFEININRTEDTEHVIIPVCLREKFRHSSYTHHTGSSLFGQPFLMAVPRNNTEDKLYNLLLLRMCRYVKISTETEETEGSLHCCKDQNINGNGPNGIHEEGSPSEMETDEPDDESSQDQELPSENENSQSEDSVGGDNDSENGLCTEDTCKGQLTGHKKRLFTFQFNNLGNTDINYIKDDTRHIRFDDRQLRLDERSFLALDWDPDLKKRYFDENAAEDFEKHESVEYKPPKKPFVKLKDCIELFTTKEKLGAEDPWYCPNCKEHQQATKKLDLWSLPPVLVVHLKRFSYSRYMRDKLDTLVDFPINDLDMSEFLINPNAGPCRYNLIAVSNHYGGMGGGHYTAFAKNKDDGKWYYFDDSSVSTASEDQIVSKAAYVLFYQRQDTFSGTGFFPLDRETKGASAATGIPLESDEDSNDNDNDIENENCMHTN
Summary of the method: as §1

USP16 = USP16 (UniProt Q9Y5T5)
Chain of USP16 (Q9Y5T5 whole entry, looked up): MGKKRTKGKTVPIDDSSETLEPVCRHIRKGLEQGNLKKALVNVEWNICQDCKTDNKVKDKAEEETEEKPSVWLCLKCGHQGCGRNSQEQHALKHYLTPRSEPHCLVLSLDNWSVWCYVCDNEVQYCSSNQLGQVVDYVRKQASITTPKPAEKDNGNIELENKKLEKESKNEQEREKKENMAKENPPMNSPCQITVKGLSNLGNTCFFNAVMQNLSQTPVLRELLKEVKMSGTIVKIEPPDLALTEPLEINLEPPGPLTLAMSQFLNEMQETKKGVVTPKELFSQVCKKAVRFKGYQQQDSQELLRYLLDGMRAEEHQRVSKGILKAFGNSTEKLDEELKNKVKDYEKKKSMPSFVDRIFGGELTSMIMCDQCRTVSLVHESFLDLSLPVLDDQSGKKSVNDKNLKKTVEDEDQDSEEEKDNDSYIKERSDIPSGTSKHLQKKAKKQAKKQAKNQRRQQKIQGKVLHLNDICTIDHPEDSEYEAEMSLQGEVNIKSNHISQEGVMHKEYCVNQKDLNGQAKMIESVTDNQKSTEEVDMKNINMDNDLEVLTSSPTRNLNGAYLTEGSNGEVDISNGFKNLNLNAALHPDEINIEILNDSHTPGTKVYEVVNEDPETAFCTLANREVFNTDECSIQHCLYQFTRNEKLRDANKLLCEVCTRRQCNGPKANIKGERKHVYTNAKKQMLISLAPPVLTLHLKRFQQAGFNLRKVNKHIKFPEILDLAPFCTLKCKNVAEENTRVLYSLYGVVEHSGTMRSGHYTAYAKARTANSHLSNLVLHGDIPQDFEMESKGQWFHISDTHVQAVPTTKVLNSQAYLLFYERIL
Summary of the method: as §1

Measured: log2 ratio of Biotin-Ahx-Ub-VS probe labelling

Cc1noc(C)c1CNC(=O)CCl
inactive: OTUD6B -0.543 | PRPF8 -0.184 | PSMD7 -0.529 | UCHL3 -0.701 | UCHL5 -0.89 | USP10 -0.261 | USP15 -0.867 | USP16 -0.591
active: OTUD7B -1.46 | UCHL1 -2.12
